From the supplement of paper PMC6763611 come the findings set out here.

In this assay the test system is Plasmodium falciparum NF54. The assay can be described thus: growth inhibition relative to untreated control; higher = more inhibition. As to conditions: 72 h. A digest of the protocol:
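In dark 96-well half-area plates, each well held 100 μL of P. falciparum NF54 ring-stage culture at 1% parasitemia and 1% hematocrit. The cultures received a single test-compound dose of 5 μM or 1 μM and were kept at 37 °C for 72 h, in minimal RPMI either plain or enriched with folate (2.2 μM), pABA (7.3 μM), pHBA (7.3 μM), tyrosine (111 μM), phenylalanine (90 μM) and tryptophan. SYBR Green staining gave growth inhibition, expressed against untreated wells, with uninfected erythrocytes serving as the background.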

The mark [1] stands for this setting: 1 µM, MM + chorismate end-products (CM screening medium).
Where [2] appears, read: 5 µM, MM + chorismate end-products (CM screening medium).

In the case of `CC(C)C(NC(=O)Cc1cccc2ccccc12)C(=O)Nc1cccc(C#N)c1` (configuration not stated), the growth inhibition turned out to be 89.9% under setting [1]; 86.3% (1 µM, minimal medium (MM)); 79.3% under setting [2]; 91% (5 µM, minimal medium (MM)).
Taken in the same sequence, the figures for `NS(=O)(=O)c1cncc(-c2ccc3nccc(-c4cn[nH]c4)c3n2)c1` were 83.8%, more than 100%, 92.8% and 94.8%.
Taken in the same sequence, the figures for `CCC(=O)Nc1ccccc1C(=O)Nc1ccccn1` were less than 0%, less than 0%, less than 0% and less than 0%.
Taken in the same sequence, the figures for `Cc1nc(-c2ccccn2)nc(N2CCC(Cc3ccccc3)C2)c1Cl` (configuration not stated) were 52.8%, 3.18%, 80.2% and 84.9%.
Regarding `COc1nc2ccc(Br)cc2cc1[C@@H](c1ccccc1)[C@@](O)(CCN(C)C)c1cccc2ccccc12`, the growth inhibition reads like this: under setting [1], 73.2%; (1 µM, minimal medium (MM)) 77.4%; under setting [2], 99.4%; (5 µM, minimal medium (MM)) 88.2%.
Taken in the same sequence, the figures for `COc1cccc(-c2nc3c(N4CCCC4)cccc3n2CC2CCCN2)n1` (configuration not stated) were 79.8%, 71.2%, 96.1% and 89.8%.
Taken in the same sequence, the figures for `Nc1nc(N)c2c3c(sc2n1)CN(Cc1ccccc1)CC3` were 55.2%, 96.8%, 60.8% and 91.9%.
Taken in the same sequence, the figures for `Nc1ncnc2c1c(-c1cnc3ccccc3c1)nn2CC1CCNCC1` were 22.7%, 5.9%, less than 0% and 16.8%.
Take `CCS(=O)(=O)N(Cc1ccco1)Cc1cc2ccc(C)cc2nc1O`: the growth inhibition stood at 44% under setting [1]; 33.5% (1 µM, minimal medium (MM)); 87.4% under setting [2]; 94.5% (5 µM, minimal medium (MM)).
In the case of `O=C(Nc1nc(-c2ccccn2)cs1)C1CC1c1ccccc1F` (configuration not stated), the growth inhibition reads like this: under setting [1], 16%; (1 µM, minimal medium (MM)) less than 0%; under setting [2], 54.3%; (5 µM, minimal medium (MM)) 26.1%.
`c1ccc(-c2nc(NC3CCCCC3)cc(C3CC3)n2)nc1`: the growth inhibition reads like this: under setting [1], 80.6%; (1 µM, minimal medium (MM)) 56.8%; under setting [2], 94.6%; (5 µM, minimal medium (MM)) 93.6%.
Taken in the same sequence, the figures for `CCCCOC(=O)Nc1cc2nc(C3CCCCC3)[nH]c2cc1N1CCCC1` were 11.2%, 15.4%, 85.8% and 5.52%.
Taken in the same sequence, the figures for `CC(C)(C)c1cc(C(=O)N2CCN(c3nccnc3C#N)CC2)n(Cc2ccccc2)n1` were 73.4%, more than 100%, 92.9% and 92%.
Taken in the same sequence, the figures for `NC(CC(=O)c1ccc(Cl)cc1Cl)C(Cl)(Cl)Cl` (configuration not stated) were less than 0%, 11.5%, 18.3% and 23%.
Take `CC(C)C(Oc1cccc2ccccc12)C(=O)O` (configuration not stated): the growth inhibition runs as follows: under setting [1], 17.4%; (1 µM, minimal medium (MM)) 13.6%; under setting [2], less than 0%; (5 µM, minimal medium (MM)) 0.0991%.
For the compound `CCCn1c(CNc2ccccc2O)nc2ccccc21`, the growth inhibition under setting [1] amounted to 11.5%; the growth inhibition (1 µM, minimal medium (MM)) stood at 22.8%; the growth inhibition under setting [2] amounted to 12.5%; the growth inhibition (5 µM, minimal medium (MM)) is less than 0%.
Taken in the same sequence, the figures for `CCc1cc(=O)n(C)c(SC(C)C(=O)Nc2ccc(F)cc2)n1` (configuration not stated) were less than 0%, 2.62%, 96.9% and 94.5%.
Taken in the same sequence, the figures for `O=C(Nc1ccc(N2CCNCC2)nc1)c1oc(-c2ccccc2)nc1C(F)(F)F` were 91.7%, more than 100%, 96.6% and 89.9%.
In the case of `Cc1cc(OCC(=O)NCc2ccccc2)c2cc(Br)ccc2n1`, the growth inhibition under setting [1] came to 12.6%; the growth inhibition (1 µM, minimal medium (MM)) worked out at 3.05%; the growth inhibition under setting [2] is 56.5%; the growth inhibition (5 µM, minimal medium (MM)) is less than 0%.
In the case of `c1ccc(Oc2ccc(-c3cc(CN4CCOCC4)[nH]n3)cc2)cc1`, the growth inhibition runs as follows: under setting [1], 0.894%; (1 µM, minimal medium (MM)) less than 0%; under setting [2], less than 0%; (5 µM, minimal medium (MM)) 11.1%.
As for `NCCCC(N)(C(=O)O)C(F)F` (configuration not stated), the growth inhibition under setting [1] came to 14%; the growth inhibition (1 µM, minimal medium (MM)) is less than 0%; the growth inhibition under setting [2] was less than 0%; the growth inhibition (5 µM, minimal medium (MM)) was less than 0%.
`Clc1cccc(C(c2ccc(CN3CCNCC3)cc2)n2ccnc2)c1` (configuration not stated): the growth inhibition under setting [1] turned out to be 93.2%; the growth inhibition (1 µM, minimal medium (MM)) is more than 100%; the growth inhibition under setting [2] came out at 93.5%; the growth inhibition (5 µM, minimal medium (MM)) is 91.5%.
Taken in the same sequence, the figures for `CC(C)(C)CN1C(=O)C(c2ccccc2)(c2ccccc2)N=C1N` were 45.9%, 45.7%, 57.1% and 34.9%.
